# Results published in article PMC7862700, “An all-to-all approach to the identification of sequence-specific readers for epigenetic DNA modifications on cytosine”.
# Legend:
# Assay in all cases: DAPPL (digital affinity profiling via proximity ligation, sequencing); 10 mM Tris-HCl pH 7.5, 50 mM NaCl, 1 mM DTT, 4% glycerol, room temperature, 30 min; GST-TFs on glutathione beads, 16-mer random dsDNA library, 0.1% formaldehyde crosslink after washing; high values mean tight binding
# Details in all cases: protein: recombinant; tags: N-terminal GST; dsDNA, one strand shown
# ERF = target: T1, ERF (Homo sapiens, UniProt P50548 1-548)
# T1 sequence: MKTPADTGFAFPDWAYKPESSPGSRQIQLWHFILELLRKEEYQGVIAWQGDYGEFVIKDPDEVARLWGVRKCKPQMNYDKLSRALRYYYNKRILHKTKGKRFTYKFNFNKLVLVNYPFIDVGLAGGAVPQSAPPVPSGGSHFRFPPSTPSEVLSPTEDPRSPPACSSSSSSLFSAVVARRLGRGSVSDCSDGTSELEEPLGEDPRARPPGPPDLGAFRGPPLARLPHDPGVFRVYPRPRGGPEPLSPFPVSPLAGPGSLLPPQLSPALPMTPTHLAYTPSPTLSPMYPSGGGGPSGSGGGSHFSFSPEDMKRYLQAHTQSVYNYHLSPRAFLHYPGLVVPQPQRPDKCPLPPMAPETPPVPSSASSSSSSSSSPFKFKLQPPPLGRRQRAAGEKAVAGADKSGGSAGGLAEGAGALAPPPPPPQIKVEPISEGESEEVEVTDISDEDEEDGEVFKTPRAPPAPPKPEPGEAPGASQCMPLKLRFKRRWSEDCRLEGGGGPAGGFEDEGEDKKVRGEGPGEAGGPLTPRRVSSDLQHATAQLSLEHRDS
# In short: (§1)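 After expression in yeast as GST fusions, human transcription factors were bound to glutathione beads, DNA-barcoded and mixed with a tag-only sample. The pools were incubated with 200 nmole of a 16-mer random double-stranded DNA library in Tris/NaCl/DTT/glycerol buffer (30 min, room temperature), washed and crosslinked with 0.1% formaldehyde. Proximity ligation with BsaI/T4 ligase ran for 1 h at 37 °C, before PCR amplification and sequencing on an Illumina NextSeq500. Binding signal is a hexamer's read frequency for a factor divided by its frequency for the tag-only sample.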
# ETV3L = target: T2, ETV3L (Homo sapiens, UniProt Q6ZN32 1-361)
# T2 sequence: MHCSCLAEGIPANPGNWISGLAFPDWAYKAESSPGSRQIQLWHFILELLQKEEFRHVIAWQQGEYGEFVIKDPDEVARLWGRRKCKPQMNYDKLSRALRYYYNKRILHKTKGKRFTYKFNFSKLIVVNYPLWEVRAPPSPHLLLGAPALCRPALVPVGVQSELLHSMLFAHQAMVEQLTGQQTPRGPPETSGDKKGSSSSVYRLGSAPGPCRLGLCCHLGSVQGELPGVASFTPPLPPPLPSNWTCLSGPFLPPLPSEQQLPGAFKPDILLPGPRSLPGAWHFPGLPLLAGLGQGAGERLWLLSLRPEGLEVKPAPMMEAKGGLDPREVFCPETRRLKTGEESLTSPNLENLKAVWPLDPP
# In short: as §1
# ETS2 = target: T3, ETS2 (Homo sapiens, UniProt P15036 1-469)
# T3 sequence: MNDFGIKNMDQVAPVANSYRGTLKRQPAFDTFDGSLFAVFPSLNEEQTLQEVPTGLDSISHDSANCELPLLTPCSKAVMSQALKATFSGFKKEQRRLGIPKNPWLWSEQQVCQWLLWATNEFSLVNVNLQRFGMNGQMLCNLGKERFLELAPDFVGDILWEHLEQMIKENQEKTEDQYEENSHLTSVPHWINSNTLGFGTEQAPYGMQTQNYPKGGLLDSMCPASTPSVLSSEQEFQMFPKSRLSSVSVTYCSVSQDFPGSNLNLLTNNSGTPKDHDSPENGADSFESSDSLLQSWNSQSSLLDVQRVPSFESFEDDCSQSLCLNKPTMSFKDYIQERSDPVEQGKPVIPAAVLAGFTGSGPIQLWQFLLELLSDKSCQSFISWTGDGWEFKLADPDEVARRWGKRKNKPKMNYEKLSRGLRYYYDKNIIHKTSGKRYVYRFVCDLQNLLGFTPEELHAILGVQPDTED
# In short: as §1
# SPDEF = target: T4, SPDEF (Homo sapiens, UniProt O95238 1-335)
# T4 sequence: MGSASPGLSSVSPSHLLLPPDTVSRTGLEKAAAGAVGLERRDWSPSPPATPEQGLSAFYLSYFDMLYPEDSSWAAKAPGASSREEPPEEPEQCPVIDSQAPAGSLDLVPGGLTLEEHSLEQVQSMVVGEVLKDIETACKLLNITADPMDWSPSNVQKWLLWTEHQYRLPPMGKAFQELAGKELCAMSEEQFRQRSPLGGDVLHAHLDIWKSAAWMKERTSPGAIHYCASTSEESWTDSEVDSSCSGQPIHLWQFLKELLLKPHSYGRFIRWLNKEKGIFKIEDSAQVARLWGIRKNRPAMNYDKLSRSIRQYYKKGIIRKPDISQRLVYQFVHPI
# In short: as §1
# ETV7 = target: T5, ETV7 (Homo sapiens, UniProt Q9Y603 1-341)
# T5 sequence: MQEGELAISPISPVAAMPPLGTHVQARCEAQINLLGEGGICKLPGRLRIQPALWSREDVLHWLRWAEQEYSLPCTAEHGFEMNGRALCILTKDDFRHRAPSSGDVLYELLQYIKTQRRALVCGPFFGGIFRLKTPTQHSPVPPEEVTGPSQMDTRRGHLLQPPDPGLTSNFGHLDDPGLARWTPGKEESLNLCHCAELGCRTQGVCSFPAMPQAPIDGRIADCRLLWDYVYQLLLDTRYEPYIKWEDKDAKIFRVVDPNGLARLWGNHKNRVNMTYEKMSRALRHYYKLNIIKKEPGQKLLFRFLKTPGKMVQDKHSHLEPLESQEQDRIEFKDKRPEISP
# In short: as §1
# ELF5 = target: T6, ELF5 (Homo sapiens, UniProt Q9UKW6-2 1-255)
# T6 sequence: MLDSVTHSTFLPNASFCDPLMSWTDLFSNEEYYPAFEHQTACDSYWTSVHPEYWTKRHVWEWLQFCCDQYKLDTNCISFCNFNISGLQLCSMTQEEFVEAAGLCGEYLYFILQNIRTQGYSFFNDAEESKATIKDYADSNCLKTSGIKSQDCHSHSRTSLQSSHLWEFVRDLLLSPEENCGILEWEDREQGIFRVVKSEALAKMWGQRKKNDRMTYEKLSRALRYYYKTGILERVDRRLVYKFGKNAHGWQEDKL
# In short: as §1
# ETV3 = target: T7, ETV3 (Homo sapiens, UniProt P41162-2 1-143)
# T7 sequence: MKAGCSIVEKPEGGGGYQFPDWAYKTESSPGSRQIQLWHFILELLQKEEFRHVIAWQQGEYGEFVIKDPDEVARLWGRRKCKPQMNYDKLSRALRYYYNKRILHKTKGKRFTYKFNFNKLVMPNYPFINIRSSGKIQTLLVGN
# In short: as §1
# ETV6 = ETV6 (Homo sapiens, UniProt P41212 1-452)
# Chain of ETV6 (P41212 whole entry): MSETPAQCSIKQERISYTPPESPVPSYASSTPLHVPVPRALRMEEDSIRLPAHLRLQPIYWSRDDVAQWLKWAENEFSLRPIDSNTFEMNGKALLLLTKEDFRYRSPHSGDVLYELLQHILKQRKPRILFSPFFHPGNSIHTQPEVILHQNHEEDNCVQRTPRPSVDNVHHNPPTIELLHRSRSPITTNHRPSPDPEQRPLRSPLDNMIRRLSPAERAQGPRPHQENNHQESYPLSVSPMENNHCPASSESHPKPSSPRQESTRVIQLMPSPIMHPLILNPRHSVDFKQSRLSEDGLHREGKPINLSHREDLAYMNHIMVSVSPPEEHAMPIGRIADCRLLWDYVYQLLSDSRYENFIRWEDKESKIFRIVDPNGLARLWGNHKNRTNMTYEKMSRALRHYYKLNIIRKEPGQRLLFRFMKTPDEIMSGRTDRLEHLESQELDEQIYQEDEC
# In short: as §1
Sequence,binding signal (ERF),binding signal (ETV3L),binding signal (ETS2),binding signal (SPDEF),binding signal (ETV7),binding signal (ELF5),binding signal (ETV3),binding signal (ETV6)
TTTCGA,"1.61 fold enrichment (6-mer frequency, TF over GST control)","1.54 fold enrichment (6-mer frequency, TF over GST control)","1.42 fold enrichment (6-mer frequency, TF over GST control)","1.34 fold enrichment (6-mer frequency, TF over GST control)","1.29 fold enrichment (6-mer frequency, TF over GST control)","1.42 fold enrichment (6-mer frequency, TF over GST control)","1.41 fold enrichment (6-mer frequency, TF over GST control)","1.33 fold enrichment (6-mer frequency, TF over GST control)"
ACTATT,"1.22 fold enrichment (6-mer frequency, TF over GST control)","1.27 fold enrichment (6-mer frequency, TF over GST control)","1.37 fold enrichment (6-mer frequency, TF over GST control)","1.13 fold enrichment (6-mer frequency, TF over GST control)","1.32 fold enrichment (6-mer frequency, TF over GST control)","1.29 fold enrichment (6-mer frequency, TF over GST control)","1.35 fold enrichment (6-mer frequency, TF over GST control)","1.43 fold enrichment (6-mer frequency, TF over GST control)"
AATGAT,"1.18 fold enrichment (6-mer frequency, TF over GST control)","1.24 fold enrichment (6-mer frequency, TF over GST control)","1.12 fold enrichment (6-mer frequency, TF over GST control)","1.13 fold enrichment (6-mer frequency, TF over GST control)","1.2 fold enrichment (6-mer frequency, TF over GST control)","1.06 fold enrichment (6-mer frequency, TF over GST control)","1.21 fold enrichment (6-mer frequency, TF over GST control)","1.24 fold enrichment (6-mer frequency, TF over GST control)"
AAAGAC,"1.08 fold enrichment (6-mer frequency, TF over GST control)","1.06 fold enrichment (6-mer frequency, TF over GST control)","1.12 fold enrichment (6-mer frequency, TF over GST control)","1.01 fold enrichment (6-mer frequency, TF over GST control)","1.03 fold enrichment (6-mer frequency, TF over GST control)","1.03 fold enrichment (6-mer frequency, TF over GST control)","1.01 fold enrichment (6-mer frequency, TF over GST control)","1.16 fold enrichment (6-mer frequency, TF over GST control)"
CCAATC,"1.03 fold enrichment (6-mer frequency, TF over GST control)","1.19 fold enrichment (6-mer frequency, TF over GST control)","1.19 fold enrichment (6-mer frequency, TF over GST control)","1.16 fold enrichment (6-mer frequency, TF over GST control)","1.23 fold enrichment (6-mer frequency, TF over GST control)","1.16 fold enrichment (6-mer frequency, TF over GST control)","1.15 fold enrichment (6-mer frequency, TF over GST control)","1.15 fold enrichment (6-mer frequency, TF over GST control)"
GGCTCT,"1.36 fold enrichment (6-mer frequency, TF over GST control)","1.34 fold enrichment (6-mer frequency, TF over GST control)","1.2 fold enrichment (6-mer frequency, TF over GST control)","1.13 fold enrichment (6-mer frequency, TF over GST control)","1.44 fold enrichment (6-mer frequency, TF over GST control)","1.15 fold enrichment (6-mer frequency, TF over GST control)","1.34 fold enrichment (6-mer frequency, TF over GST control)","1.3 fold enrichment (6-mer frequency, TF over GST control)"
CCGATT,"1.28 fold enrichment (6-mer frequency, TF over GST control)","1.43 fold enrichment (6-mer frequency, TF over GST control)","1.39 fold enrichment (6-mer frequency, TF over GST control)","1.32 fold enrichment (6-mer frequency, TF over GST control)","1.31 fold enrichment (6-mer frequency, TF over GST control)","1.39 fold enrichment (6-mer frequency, TF over GST control)","1.38 fold enrichment (6-mer frequency, TF over GST control)","1.52 fold enrichment (6-mer frequency, TF over GST control)"
GTATCT,"1.16 fold enrichment (6-mer frequency, TF over GST control)","1.16 fold enrichment (6-mer frequency, TF over GST control)","1.05 fold enrichment (6-mer frequency, TF over GST control)","1.14 fold enrichment (6-mer frequency, TF over GST control)","1.14 fold enrichment (6-mer frequency, TF over GST control)","1.18 fold enrichment (6-mer frequency, TF over GST control)","1.13 fold enrichment (6-mer frequency, TF over GST control)","1.19 fold enrichment (6-mer frequency, TF over GST control)"
